A selection: hits, their analogues and other compounds. The true share with any hit is near 12%.
Pf growth 96h – inhibits malaria parasite growth, 96 h. P. falciparum luciferase reporter growth, 96 h. Potency, µM (doses to about 28.7 µM), for the others: at the top dose activity change, negative = inhibition, actives largely listed as inhibitors. hit rate 6.9% among 320,000. AID 504834; also: % is scaled to controls: 0 for no effect and ±100 for the full control effect
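Plates of compound plus infected erythrocytes (2% hematocrit, 0.05% parasitemia final) incubate 96 hours, 37 C, 5% CO2. Detection reagent added; reduced luminescence from the parasites' luciferase reporter flags inhibition.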
AmpC no deterg – AmpC beta-lactamase inhibition without detergent; hit rate 0.52% among 330,000; Potency, µM (series often up to 57.1 µM), for inactives: at the top dose activity change, negative = inhibition, most hits filed as inhibitors; P00811; AID 485341; AmpC nitrocefin hydrolysis, absorbance 480 nm, 0.0001% Triton;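 also: plate controls were no compound for no effect and no enzyme for full effect; nearly all actives have a fitted effect of over 20% in size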
Target sequence (P00811 whole entry, looked up): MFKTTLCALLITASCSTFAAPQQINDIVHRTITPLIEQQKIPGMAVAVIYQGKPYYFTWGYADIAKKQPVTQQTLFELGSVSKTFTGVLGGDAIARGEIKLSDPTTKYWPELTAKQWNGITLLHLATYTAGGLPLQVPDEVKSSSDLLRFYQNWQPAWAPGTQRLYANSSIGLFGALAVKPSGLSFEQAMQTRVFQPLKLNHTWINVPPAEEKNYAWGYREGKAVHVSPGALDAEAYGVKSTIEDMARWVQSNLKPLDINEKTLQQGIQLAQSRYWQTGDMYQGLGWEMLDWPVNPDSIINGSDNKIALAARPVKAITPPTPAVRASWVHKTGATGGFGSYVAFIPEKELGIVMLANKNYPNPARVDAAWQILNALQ
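AmpC (5.3 nM in the dispensed reagent) in 20 mM phosphate pH 7.0 with 0.01% (detergent screen) or 0.0001% Triton X-100 was preincubated with compounds for 15 min at room temperature. Nitrocefin was then added from an 800 uM solution, and hydrolysis was followed at 480 nm.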
SARS PLP yeast – inhibitors of SARS-CoV papain-like protease in yeast. S. cerevisiae expressing SARS-CoV PLpro, growth rescue. Potency, µM (titrated, usually from 32.9 µM), without a hit: at the highest dose activity, positive = growth rescue, most hits filed as activators. hit rate 0.19% among 330,000. AID 485353; calls by dose curve; also: 0% is about no effect; nearly all actives have a fitted effect of over 55% in size
Sm TGR block – S. mansoni TGR enzyme inhibition; Q962Y6; purified TGR, DTNB reduction, TNB absorbance 405 nm; Potency, µM (doses to about 114 µM), for the others: at the highest dose activity change, negative = inhibition, actives largely listed as inhibitors; hit rate 3% among 360,000; AID 485364; also: % is scaled to controls: 0 for no effect and ±100 for the full control effect; nearly all actives have a fitted effect of over 60% in size
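Kinetic colorimetric format: TGR-catalysed, NADPH-driven DTNB reduction monitored via TNB absorbance. Enzyme dispensed at 20 nM; compound exposure 15 min at room temperature before reaction start.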
Pf growth 48h – inhibits P. falciparum growth in the first generation, 48 h | hit rate 5.9% among 310,000 | Potency, µM (titrated, usually from 28.7 µM), for inactives: at the top dose activity change, negative = inhibition, actives largely listed as inhibitors | P. falciparum luciferase growth in erythrocytes, 48 h | AID 504832; also: % is scaled to controls: 0 for no effect and ±100 for the full control effect
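Here the parasites carry a stable luciferase gene and grow inside erythrocytes in Albumax-based RPMI medium with compound for one erythrocytic cycle. Activity is scored as loss of luminescent signal.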
AmpC inh detg – inhibitors of E. coli AmpC beta-lactamase with detergent | Potency, µM (top dose mostly 114 µM), inactives show top-dose activity change, negative = inhibition, hits mostly inhibitors | AmpC hydrolysis of nitrocefin, absorbance 480 nm, 0.01% Triton | P00811 | hit rate 0.041% among 370,000;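 also: 0% = no-compound wells and -100% = no-enzyme wells; nearly all actives have a fitted effect of over 25% in size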
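20 mM phosphate pH 7.0 + 0.01% (detergent screen) or 0.0001% Triton X-100; 5.3 nM AmpC reagent; cpd preinc 15 min RT; nitrocefin (800 uM stock) to start; A480 q20 s × 4 min; Activity was normalised to no-enzyme and no-compound control wells.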
An asterisk follows results filed as active; [ ] = dose if it differs, or a comment. Unless noted, calls follow the shape of the dose curve; as a rule, active = well fitted curve in the direction sought with a large enough effect; inconclusive = small, poorly fitted or top-dose-only effect, or another doubt; inactive = no such curve, though single readings can be large; an effect the other way counts as inactive or inconclusive. Potency is read from the fitted curve at half-maximal effect.

What do the screens show for `CCCCc1cc(=O)oc2cc(C)cc(OCC(=O)NCc3ccccn3)c12`?
Pf growth 96h: 2.62µM*; AmpC no deterg: 59.8%; SARS PLP yeast: 12.6%; Sm TGR block: -11.3%; Pf growth 48h: 2.94µM*; AmpC inh detg: -10.6%

Results for CCOC(=O)N1CCN(c2ccc3nnnn3n2)CC1 ?
Pf growth 96h: 2.08µM*; AmpC no deterg: -19.0%; SARS PLP yeast: -1.4%; Sm TGR block: 0.2%[11.4 µM]; AmpC inh detg: inconclusive

Results for Cc1cc(Oc2cnn(C(C)(C)C)c(=O)c2Cl)cc(C(C)C)c1 ?
Pf growth 96h: 8.28µM*; AmpC no deterg: -30.0%; SARS PLP yeast: -67.1%; Sm TGR block: 2.3%; Pf growth 48h: 11.7µM*; AmpC inh detg: -0.8%

What do the screens show for `Cc1ccc(CCNC(=O)CS(=O)Cc2nc(-c3cccc(C)c3)oc2C)cc1` (centres undefined)?
Pf growth 96h: inconclusive; AmpC no deterg: 95.0%; SARS PLP yeast: 3.7%; Sm TGR block: inconclusive; AmpC inh detg: -3.2%

Results for CN(CC(=O)Nc1cccc(F)c1)C(=O)c1cc(-c2ccco2)nc2ccccc12 ?
Pf growth 96h: inconclusive; AmpC no deterg: 17.8µM*; SARS PLP yeast: 1.5%; Sm TGR block: 7.94µM*; Pf growth 48h: inconclusive; AmpC inh detg: -9.8%

How did CC1Cc2ccccc2N1S(=O)(=O)c1cnc(Cl)c(Br)c1 (centres undefined) do in these assays?
Pf growth 96h: inconclusive; AmpC no deterg: -9.8%; SARS PLP yeast: 0.1%; Sm TGR block: 7.94µM*; Pf growth 48h: -28.9%; AmpC inh detg: 1.1%

How did Cc1cc(-c2nc3ncccc3o2)ccc1NC(=O)c1ccc(Cl)cc1 do in these assays?
Sm TGR block: 89.1µM*; AmpC inh detg: -0.6%

What do the screens show for `Cn1c(=O)c2c(ncn2C[C@@H](O)CO)n(C)c1=O`?
Pf growth 96h: 11.7%[12.8 µM]; Pf growth 48h: -4.0%[12.8 µM]

Results for COc1ccc(SCCCn2c(=O)c3c(ncn3C)n(C)c2=O)cc1 ?
Pf growth 96h: inconclusive; AmpC no deterg: 64.1%; SARS PLP yeast: -14.2%; Sm TGR block: -15.1%; Pf growth 48h: -10.1%; AmpC inh detg: -11.5%

Results for Cc1ccc(-c2cc(C(=O)N/N=C/c3ccco3)n[nH]2)s1 ?
Pf growth 96h: 67.8%; AmpC no deterg: -26.2%; SARS PLP yeast: 7.0%; Sm TGR block: -27.5%; Pf growth 48h: 10.4µM*; AmpC inh detg: -7.0%

What do the screens show for `CC1CCN(C(=O)CN2CCSc3ccc(S(=O)(=O)N(C)C)cc32)CC1`?
Sm TGR block: -0.5%; AmpC inh detg: 7.4%

How did CCOC(=O)c1cc(-c2ccccc2)sc1NC(=O)C(C)OC(=O)c1cccnc1Cl (centres undefined) do in these assays?
Pf growth 96h: 9.28µM*; AmpC no deterg: -18.5%; SARS PLP yeast: -2.6%; Sm TGR block: -7.7%; Pf growth 48h: -3.6%; AmpC inh detg: -6.2%

How did CC(C)(C)NC(=S)N1CCn2cccc2C1c1cccnc1 (centres undefined) do in these assays?
Pf growth 96h: 9.28µM*; AmpC no deterg: -13.3%; SARS PLP yeast: 1.2%; Sm TGR block: -24.4%; Pf growth 48h: 4.0%; AmpC inh detg: 5.7%

Results for CC(=O)c1c(C)[nH]c(C(=O)OCC(=O)N(Cc2ccccc2)C(C)(C)C)c1C ?
Pf growth 96h: inconclusive; AmpC no deterg: 70.0%; SARS PLP yeast: -1.6%; Sm TGR block: -0.2%; Pf growth 48h: -10.9%; AmpC inh detg: inconclusive

Screens deposited in PubChem by National Center for Advancing Translational Sciences (NCATS).
